TRHR PAM = TRH receptor (human) allosteric enhancement; P34981; TRHR cells, fluo-8 calcium fluorescence, EC20 TRH enhancement; enhancement, % at 2 µM; 360,000 compounds, 0.66% hits; AID 493056; in the data active = enhancement above about 30%; note: 0% is about no effect
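TRHR-expressing cells loaded with fluo-8 calcium dye were read kinetically (ex 480/em 530) during compound addition, then stimulated with an EC20 of TRH (10 nM final). Enhancement of the Gq-mediated intracellular calcium response was scored.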
D1 antag = antagonists of human D1 dopamine receptor; activity change, negative = inhibition, % at 10 µM; AID 504652; 360,000 compounds, 3.2% hits; HEK293 TREx D1 cells, calcium flux, dopamine EC80; active compounds read low; in the data active = activity change below about -30%; note: % is set by controls: 0 for no effect and ±100 for the full control effect
Target sequence (P21728 whole entry, looked up): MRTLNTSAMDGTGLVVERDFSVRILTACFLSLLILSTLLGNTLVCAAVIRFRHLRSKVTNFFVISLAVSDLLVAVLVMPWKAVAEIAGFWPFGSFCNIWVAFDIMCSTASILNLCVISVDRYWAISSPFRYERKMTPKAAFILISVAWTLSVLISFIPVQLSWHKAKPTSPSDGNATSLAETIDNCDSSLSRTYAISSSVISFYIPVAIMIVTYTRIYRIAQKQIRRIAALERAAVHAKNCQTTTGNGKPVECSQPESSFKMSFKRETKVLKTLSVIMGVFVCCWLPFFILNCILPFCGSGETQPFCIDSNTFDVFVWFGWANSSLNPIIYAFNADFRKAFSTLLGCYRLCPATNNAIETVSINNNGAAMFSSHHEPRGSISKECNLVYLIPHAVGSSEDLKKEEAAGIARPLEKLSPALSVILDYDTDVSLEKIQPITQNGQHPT
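Allosteric or orthosteric antagonism assessed as attenuation of the calcium response to EC80 dopamine, added 180 s after compound, in induced HEK293 Trex D1 cells loaded with no-wash calcium dye.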
TRHR ag = agonists of human TRH receptor. P34981. TRHR cells, calcium flux fluo-8, FDSS agonist mode. activation, % at 2 µM. 360,000 compounds, 0.18% hits; note: 0% is about no effect
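Read-out: compound-evoked intracellular calcium rise in TRHR cells, fluo-8 dye, kinetic FDSS fluorescence at 1 s/cycle following a 10-cycle baseline. Cells cultured overnight before dye loading (30 min–1.5 h, RT).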
LDHA inh = LDHA (human) enzyme inhibition; P00338; purified LDHA, NADH/diaphorase-resazurin fluorescence; active compounds read low; activity change, % (values are at about 110 or 230 µM); 480,000 compounds, 0.15% hits; in the data active = activity change below about -30%;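 note: plate controls were DMSO wells for no effect and wells without enzyme for full effect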
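Human LDH5 (2 nM) was incubated with 0.06 mM NADH and 0.2 mM pyruvate for 5 min at room temperature in Tris pH 7.4. Remaining NADH was coupled through diaphorase/resazurin, and resorufin fluorescence was read at 0 and 20 min.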
D1 potentiator = potentiators of human D1 dopamine receptor; 360,000 compounds, 0.036% hits; HEK293 TREx D1 cells, calcium flux, dopamine EC20 potentiation; potentiation, % at 10 µM; in the data active = potentiation above about 30%; note: 0% is about no effect
D1 ag = agonists of human D1 dopamine receptor; HEK293 T-REx D1 cells, calcium flux, agonist mode; activation, % at 2 µM; 360,000 compounds, 1% hits; note: 0% is about no effect
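Tetracycline-induced HEK293 TREx D1 cells, force-coupled to calcium signalling, were dye-loaded with a no-wash calcium kit. Compound was pin-added after a 10 s baseline. Fluorescence was read kinetically at 1 cycle/s for 180 s, with calcium rises flagged as agonism.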
An asterisk follows results filed as active; ! = a repeat was not active. A selection: hits, their analogues and other compounds. The true share with any hit is near 3.6%. Cut-off read from the data, not from the text of the source, unless noted: active = activation above about 30%; inactive = the rest.

What do the screens show for `Cc1ccc(C2(C)NC(=O)N(CC(=O)c3ccc4c(c3)OCCO4)C2=O)cc1` (stereo unspecified)?
TRHR PAM: -2.2; D1 antag: -43.0*; TRHR ag: 0.6; LDHA inh: -2.2; D1 potentiator: -3.6; D1 ag: 8.7

How did CCC(C)(C)NC(=O)CSc1nnc(NC2CC2)s1 do in these assays?
LDHA inh: -4.4

Results for Cc1ccc([N+](=O)[O-])cc1N/C=C1\CCCCC1=O ?
TRHR PAM: 12.8; D1 antag: 12.6; TRHR ag: -0.1; LDHA inh: -1.0; D1 potentiator: -4.3; D1 ag: 36.9*

What do the screens show for `O=C(O)CCc1cc(I)c(Oc2ccc(O)c(I)c2)c(I)c1`?
TRHR PAM: 12.6; D1 antag: 0.5; TRHR ag: 1.5; D1 potentiator: -9.0; D1 ag: 85.5*

What do the screens show for `O=C(CCC(=O)N1CCOc2ccc(Cl)cc21)NCCCN1CCN(c2ccccc2F)CC1`?
TRHR PAM: -1.3; D1 antag: -42.0*; TRHR ag: 0.1; LDHA inh: -0.5; D1 potentiator: -22.3; D1 ag: 8.7

What do the screens show for `CN(C)CCCNCCCNC(=O)/C=N/O`?
TRHR PAM: -5.0; D1 antag: -38.3*; TRHR ag: 0.6; LDHA inh: 2.3; D1 potentiator: -7.8; D1 ag: 0.6

How did NC(=O)C1CCN(C(=O)Nc2csc3ccccc23)CC1 do in these assays?
TRHR PAM: -7.6; D1 antag: -60.6*; TRHR ag: 0.5; LDHA inh: -11.9; D1 potentiator: 2.9; D1 ag: 0.0

What do the screens show for `Cc1cc(C)cc(NC(=O)C2(c3ccccc3)CC2(Cl)Cl)c1` (stereo unspecified)?
TRHR PAM: -1.0; D1 antag: 4.5; TRHR ag: -0.3; LDHA inh: -1.2; D1 potentiator: -2.9; D1 ag: 1.4

What do the screens show for `CCN1CCN(c2nc3c(c(=O)n(C)c(=O)n3C)n2CC(=O)c2ccccc2)CC1`?
LDHA inh: -2.8

How did O=[N+]([O-])c1ccc(/C=C/C2=NN(c3ccccc3)C(c3ccco3)C2)cc1 (stereo unspecified) do in these assays?
TRHR PAM: -3.3; D1 antag: -67.6*; TRHR ag: -0.3; LDHA inh: 0.7; D1 potentiator: -1.4; D1 ag: 212.8*

Results for COc1ccc(NC(=O)CCc2nc(-c3ccc(C)cc3)no2)cc1S(=O)(=O)N1CCOCC1 ?
LDHA inh: 6.7

What do the screens show for `CN1CCc2c(sc3c2c(=O)n(-c2ccc(Cl)cc2)c2nncn32)C1`?
TRHR PAM: -0.6; D1 antag: -59.8*; TRHR ag: 0.5; LDHA inh: 1.1; D1 potentiator: -6.8; D1 ag: 0.4

What do the screens show for `COCCn1c(SC(C)C(=O)NC2CCCCCC2)nnc1-c1cccc(C)c1` (stereo unspecified)?
LDHA inh: -4.7

How did COc1ccc(N(C(C)C(=O)NCCSCc2cccc(Cl)c2)S(C)(=O)=O)cc1 (stereo unspecified) do in these assays?
TRHR PAM: 3.8; D1 antag: -7.2; TRHR ag: -0.5; LDHA inh: 1.1; D1 potentiator: -9.7; D1 ag: 2.7

What do the screens show for `COc1ccc(C)cc1Nc1c2c(nc3ccccc13)CCC2`?
TRHR PAM: -4.8; D1 antag: -55.0*!; TRHR ag: 1.1; LDHA inh: -14.6; D1 potentiator: -9.9; D1 ag: 6.4

How did COc1ccc(S(=O)(=O)N2CCC(C(=O)N[C@H](C(=O)NCc3ccncc3)C(C)C)CC2)cc1 do in these assays?
TRHR PAM: -4.4; D1 antag: -16.2; TRHR ag: 0.9; LDHA inh: -3.1; D1 potentiator: -6.0; D1 ag: 0.3

What do the screens show for `C=CCN(CC(F)(F)F)C(=O)c1nc(-c2ccccc2)n(-c2ccccc2)n1`?
LDHA inh: 5.4

What do the screens show for `Cc1cc(C)c(Nc2cc(S(=O)(=O)O)c(N)c3c2C(=O)c2ccccc2C3=O)c(C)c1`?
TRHR PAM: 2.8; D1 antag: -15.2; TRHR ag: -0.3; LDHA inh: inconclusive; D1 potentiator: -2.5; D1 ag: 39.9*

Screening results from PubChem.
